In PubChem BioAssay (NCI) one finds growth data, which are given here for 29 compounds.

The test system of this assay is MDA-MB-468 breast. Kind of assay: NCI-60 one-dose screen, 48 h (100 = growth as untreated, 0 = no growth, -100 = all killed). Conditions: 10 µM unless noted.

Compounds without any hit were thinned out: in the full panel of roughly 83,000, 20% have a hit.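 Results are percent growth after 48 hours of single-concentration exposure. 100 means growth as in untreated cells, lower positive values show inhibition; negative values down to -100 show cell death.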 A number with no mark means an inactive call. The source made the active and inactive calls. Rule for the calls: active = growth percent below 10; inactive = the rest.

In the case of `O=C(CN1CCNCC1)N1CCOCC1`, the growth is 117%.

Turning to `COC(=O)[C@]1(C(C)C)N[C@H](c2cn(-c3ccccc3)nc2-c2ccccc2)[C@@H]2C(=O)N(c3ccc(Cl)cc3)C(=O)[C@@H]21`, the growth is 119%.

In the case of `Cc1ccc2nc3ccccc3c(NCc3ccccc3)c2c1`, the growth is -11% (active).

For `Cn1cc(-c2ccc3ncc(-c4ccc(CC(=O)Nc5cc(C(C)(C)C)nn5C)cc4)cc3c2)cn1`, the growth was -2.1% [30 µM] (active).

For the compound `COc1ccc(/C=C/C(=O)c2cc(O)ccc2O)cc1`, the growth is 71.2%.

Consider `CC(=O)n1cc(/C=C2\N=C(c3ccc(Cl)cc3)N(c3ccc(S(=O)(=O)Nc4nccs4)cc3)C2=O)c2ccccc21`, for which the growth is 96.1%.

With `O=C1/C(=C/c2ccc(F)cc2)CN(C(=O)C(Cl)Cl)C/C1=C\c1ccc(F)cc1`, the growth is -47% (active).

As for `Cc1nc(-c2cc3ccccc3c(N3CCN(C)CC3)n2)cs1`, the growth is 87%.

With `CN(C)C(=O)C1=NC(CO)C(=O)N(c2ccc(Cl)cc2)N1` (centres undefined), the growth was 95.2%.

On to `CCN(CC)c1ccc2cc(C(Nc3ccc(C)cc3)c3nnnn3C(C)(C)C)c(=O)oc2c1` (centres undefined), for which the growth was 105%.

With `O=[n+]1ccn([O-])c2ccccc21`, the growth is 86.9%.

In the case of `Cc1ccc(-c2nc(C#N)c(S(=O)(=O)n3nc(C)cc3N)o2)cc1`, the growth was 57.7%.

`CCCCCCCCCCCCCCCC(=O)O[C@@H]1[C@@H](O)[C@@H](O)C([C@H](NC(=O)[C@@H]2C[C@@H](CCC)CN2C)[C@H](C)Cl)O[C@@H]1SC` (some centres undefined): the growth is 97.9%.

For `N#Cc1c(-c2ccc(Cl)cc2)nc(NN=Cc2cccc(O)c2)nc1N1CCOCC1`, the growth is 87.4%.

Take `O=C(Cn1cc(CO)nn1)Nc1nc2ccccc2s1`: the growth is 101%.

Regarding `CCC(O)(C(c1ccccc1)c1ccccn1)C(c1ccccc1)c1ccccn1` (centres undefined), the growth was 114%.

Turning to `O=C1/C(=C/c2ccccc2O)N=C2SCCCN12`, the growth is 99.2%.

Consider `COc1ccc2c(c1)CCCC21C(=O)Nc2ccccc21` (centres undefined), for which the growth is 103%.

Regarding `Cc1c(C(=O)O)c(=O)n(-c2ccccc2)n1C`, the growth is 127%.

Turning to `Cc1cc(C(=C2C=CC(=Nc3ccccc3)C=C2)c2ccc(Nc3ccccc3)cc2)ccc1N`, the growth is -84.2% (active).

As to `Nc1nc2c(s1)CCc1c-2c(Br)n(Cc2ccccc2)c1Br`, the growth is 33.4%.

For the compound `O=C(CCN1CCOCC1)Nc1cccc(-n2cc(-c3ccncc3)c(-c3ccc(Cl)c(O)c3)n2)c1`, the growth is 25.2%.

Take `CCOC(=O)CN1CCC(C(=O)OCC)CC1`: the growth is 114%.

As to `Oc1ccc(CSc2nnc(-c3ccc(Oc4ccccc4)cc3)n2-c2ccccc2)c2cccnc12`, the growth was -2% (active).

Regarding `S=C(S)OCN1CCOCC1`, the growth is 99.1%.

`CCOC(=O)c1c(C)nc(C)c(C(=O)OCC)c1-c1cccnc1`: the growth is 94.8%.

For the compound `CC(=O)O[C@@H]1/C=C/C(=O)N[C@@H](C)CCC/C=C/[C@@H]2CCC[C@H]21`, the growth was 101%.

Regarding `C=C(Cl)COC(=O)C(C)(C)O`, the growth was 118%.

As for `COc1cc(/C=C2\C(=O)N(c3c(Cl)cccc3Cl)c3ccccc32)cc(OC)c1O`, the growth is 57.4%.
